93 compounds from PubChem BioAssay AID1012 (Sanford-Burnham Center for Chemical Genomics, 2008) can be followed below.

Hit rate of the full screen: of about 200,000 compounds, about 520 (0.26%) were called active. Shown is part of a subset that was picked to be rich in actives. Unmarked numbers belong to inactive results.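 Rule for the calls: active = tissue-nonspecific alkaline phosphatase inhibition above about 50% at 20 µM in the single-dose screen (limit read from the data); inactive = the rest.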

Alkaline phosphatase, tissue-nonspecific isozyme (Homo sapiens), sequence (P05186 whole entry, looked up): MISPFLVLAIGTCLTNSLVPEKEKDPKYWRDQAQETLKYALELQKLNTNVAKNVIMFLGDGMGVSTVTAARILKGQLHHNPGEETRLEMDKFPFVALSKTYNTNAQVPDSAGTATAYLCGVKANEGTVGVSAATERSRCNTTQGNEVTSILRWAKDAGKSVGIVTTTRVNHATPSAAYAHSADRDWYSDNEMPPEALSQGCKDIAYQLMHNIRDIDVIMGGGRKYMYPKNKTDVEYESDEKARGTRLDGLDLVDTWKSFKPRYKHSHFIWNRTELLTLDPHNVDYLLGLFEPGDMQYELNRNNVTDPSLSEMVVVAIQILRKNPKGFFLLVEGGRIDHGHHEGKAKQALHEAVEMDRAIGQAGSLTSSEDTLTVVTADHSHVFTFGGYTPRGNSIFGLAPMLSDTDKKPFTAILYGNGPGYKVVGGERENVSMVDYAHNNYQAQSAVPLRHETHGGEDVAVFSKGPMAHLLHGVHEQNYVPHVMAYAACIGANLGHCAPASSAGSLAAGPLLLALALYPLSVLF

This assay concerns the target Alkaline phosphatase, tissue-nonspecific isozyme (Homo sapiens) (UniProt P05186). Description: blockers of alkaline phosphatase TNAP activity – biochemical, luminescent, no phosphate acceptor, uHTS, primary screen (AID 1012).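 Note: 0% = DMSO negative control and 100% = EDTA positive control.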 As to conditions: purified TNAP, CDP-star luminescence, 30 min; at 20 µM; stronger effect = higher value.
What is called inhibition is the drop in the measured response relative to a control, in per cent. For `CN(C)C=NC(=O)c1cccn1-c1ncc(C(F)(F)F)cc1Cl`, the inhibition was -14%.
`Cc1ccc(NC(=O)COC(=O)CCc2nc3ccccc3n2-c2ccccc2)c(C)c1`: the inhibition was -12.9%.
For the compound `O=C1CSC(c2ccccc2)N1c1nc(-c2ccc(Cl)cc2Cl)cs1` (stereo not drawn), the inhibition was -10%.
Next, `COc1ccc(N2CCN(c3ccc([N+](=O)[O-])nc3)CC2)cc1`: -7.2%; `CCOc1ccc(/C=N/OCC(=O)NCc2cccs2)cc1`: 2.3%; `CCOc1ccc2nc(C(=O)N3CCCC(C)C3)sc2c1` (stereo not drawn): 1.7%.
The result for `COCCn1c(N)c(N(Cc2ccccc2)C(=O)C2CCCCC2)c(=O)[nH]c1=O` reads -0.9%.
Regarding `O=C(COC(=O)CSc1nnc(-c2ccc(Cl)cc2)o1)Nc1cc(Cl)cc(Cl)c1`, the inhibition is -10.5%.
Next, `c1nnc2c3c4c(sc3ncn12)CCC4`: -10.6%.
With `COc1ccc(-c2[nH]ncc2CN(C)Cc2c(C)n[nH]c2C)c(OC)c1`, the inhibition was -8.9%.
Turning to `Cc1cc(OCC(=O)NC2CCN(C)CC2)ccc1[N+](=O)[O-]`, the inhibition is -25.3%.
Consider `CCN(CCn1cccn1)Cc1nc(-c2ccc(C(=O)OC)cc2)no1`, for which the inhibition is 2.4%.
For `COc1ccccc1-c1nc(SC)n[nH]1`, the inhibition is 63.7% (active).
In the case of `CNc1ccc(SC#N)cc1`, the inhibition was -10.5%.
For `CC(Oc1ccccc1)C(=O)Nc1oc(-c2ccco2)c(-c2ccco2)c1C#N` (stereo not drawn), the inhibition is -18.5%.
`N/C(=N\OC(=O)c1ccc2c(c1)OCO2)c1ccc(Br)cc1`: the inhibition was -7%.
`CCC(C(=O)Nc1ccc2c(c1)OCCO2)c1ccccc1` (stereo not drawn): the inhibition was -22.2%.
Turning to `CC(C)Oc1ccc(CC(=O)NNC(=S)Nc2ccc(Br)cc2)cc1`, the inhibition was -117%.
The result for `CC(=O)NCC(=O)N1CCCC(C(=O)c2ccc3c4c(cccc24)CC3)C1` (stereo not drawn) reads -8.9%; that for `O=C(C(=O)N1CCc2ccccc2C1)c1c[nH]c2ccccc12`, 61% (active); that for `CS(=O)(=O)n1nc(-c2ccccc2)nc1NCc1ccco1`, -1.5%.
In the case of `O=C(NCCc1ccccc1)C1CCC(Cn2c(=O)c3ccccc3n(Cc3cccnc3)c2=O)CC1` (stereo not drawn), the inhibition was -0.3%.
In the case of `CCN1CCN(C(=O)c2ccc(CN(c3ccc(C)c(C)c3)S(C)(=O)=O)cc2)CC1`, the inhibition was -5.1%.
Consider `Cc1[nH][nH]c(=O)c1C(c1ccc(-c2ccc(Cl)cc2)o1)c1c(C)[nH][nH]c1=O`, for which the inhibition was -57.7%.
Next, `O=S(=O)(NCCc1ccncc1)c1ccccc1`: -12%; `CCCc1[nH]nc2c1C(C1CC=CCC1)C(C#N)=C(N)O2` (stereo not drawn): 50.5% (active).
Turning to `CC1=CC2=NC(=O)CC(C)(C(=O)N(CC(=O)NC(C)(C)C)Cc3ccccc3)N2C=C1` (stereo not drawn), the inhibition was -13%.
In the case of `COc1ccc(N2C(=O)C(O)C2c2ccc(C)cc2)cc1` (stereo not drawn), the inhibition is -8.2%.
Take `COc1ccc(NC(=O)COC(=O)c2ccncc2)c(OC)c1`: the inhibition is -9.8%.
The result for `COc1ccc(N2C(=O)CNC2=S)cc1` reads -13.2%; that for `Cc1ccccc1C(=O)Nc1ccc(N2CCCCCC2)cc1`, -10.8%.
Consider `CCCc1[nH]nc2c1C(c1ccc(Br)s1)C(C#N)=C(N)O2` (stereo not drawn), for which the inhibition was 1.9%.
Take `S=c1[nH]nc(-c2cccs2)n1/N=C/c1cccs1`: the inhibition is 36.2%.
With `COc1ccc(OC)c(S(=O)(=O)Nc2cccc(-c3ccc4nncn4n3)c2)c1`, the inhibition was -5.3%.
Take `COCCNC(=O)c1ccccc1NS(=O)(=O)c1ccc(C)c([N+](=O)[O-])c1`: the inhibition is -7.3%.
`O=C(Cc1ccccc1)Nc1cccc(C(=O)N/N=C/c2ccco2)c1`: the inhibition is -4.3%.
For the compound `CCn1c(CNS(=O)(=O)c2ccc(Cl)cc2)n[nH]c1=S`, the inhibition was 24.7%.
As for `COc1ccc(-c2[nH]ncc2CN(C)Cc2cccnc2)c(F)c1`, the inhibition is 64.9% (active).
Next, `Cc1cc(C)c(C#N)c(SCC(=O)NN2CC(=O)N(c3ccccc3F)CC2=O)n1`: -6.4%; `COc1cccc(NC(=S)NC(=O)c2c(Cl)c(C)nn2C)c1`: 12.5%; `COc1ccc(N2C(=O)CC(Sc3n[nH]c(-c4ccc(C)cc4)n3)C2=O)cc1` (stereo not drawn): 43.8%.
On to `COc1ccc(S(=O)(=O)NCC2CCCN(C(=O)c3occc3C)C2)cc1` (stereo not drawn), for which the inhibition was -4.9%.
Consider `CC(C)C1N=C2c3ccccc3N=C(SCC(=O)c3ccc(O)c(O)c3)N2C1=O` (stereo not drawn), for which the inhibition is 93.7% (active).
With `Cc1ccc(NC(=O)CN2CCCCC2)c2c1CC(C)(C)O2`, the inhibition was -3%.
As for `C=CCNC(=O)COC(=O)CNC(=O)c1cc(Cl)cc([N+](=O)[O-])c1`, the inhibition is 6.8%.
Next, `COc1cc2c3c(c1)/C(=C1/SC(=S)NC1=O)C(=O)N3C(C)(C)C=C2C`: 21.4%.
Regarding `O=C(Nc1ccccc1C(=O)N1CCOCC1)c1ccc(CSc2ccccc2)cc1`, the inhibition was -8.4%.
In the case of `Nc1ncnc(Nc2cccc(Cl)c2Cl)n1`, the inhibition was -2.3%.
With `CC(=O)NC(Cc1ccccc1)C(=O)NC1CCN(c2ncccc2[N+](=O)[O-])CC1` (stereo not drawn), the inhibition was -1.2%.
Next, `CC(C)(C)OC(=O)N1CCC(NC(=O)c2[nH]cnc2C(=O)N[C@@H](Cc2ccccc2)C(=O)OCc2ccccc2)CC1`: -3.5%; `COc1ccc(-c2cc(C3CCN(c4ncccc4[N+](=O)[O-])CC3)[nH]n2)cc1`: 59.7% (active).
With `CCCOc1ccccc1-c1nc(SCCC(=O)O)n[nH]1`, the inhibition was 8.1%.
As to `O=C(OCc1nc2ccccc2[nH]1)C1CCCCC1`, the inhibition was -36%.
With `CC(C)CCC(C)NC(=O)c1ccc2nccnc2c1` (stereo not drawn), the inhibition is -12.5%.
As to `COc1nc(N(C)C)nc(N2CC(=O)N(CCNS(=O)(=O)c3ccc(C)cc3)C2=N)n1`, the inhibition is -3.4%.
The result for `COc1cc2[nH]c(=O)n(Cc3ccc(C(=O)NC4CCN(Cc5ccccc5)CC4)cc3)c(=O)c2cc1OC` reads 1.5%; that for `COc1cc(N/C=C2\CC(=O)NC(C)=C2C#N)cc(OC)c1OC`, -1.1%; that for `CCCCN(C)c1ccc([N+](=O)[O-])cc1`, 13.3%.
The result for `NS(=O)(=O)c1ccc(NC(=S)NC(=O)c2cccc(Br)c2)cc1` reads 57.3% (active); that for `COc1ccc(C/C(N)=N/OC(=O)c2ccco2)cc1OC`, -7.5%; that for `COCC(=O)Nc1cc(C(=O)OC)cc(C(=O)OC)c1`, -4.5%.
In the case of `CCOc1ccc(C(=O)NC2CCN(CC(=O)NCc3cccs3)CC2)cc1`, the inhibition is -4.7%.
As for `CCCCNC(=O)N1CCN(S(C)(=O)=O)CC1`, the inhibition is -6.4%.
Take `Cc1ccc(NC(=O)C2CCCN(S(=O)(=O)c3c(C)noc3C)C2)c(C)c1` (stereo not drawn): the inhibition was -3.2%.
For `O=C(Cc1c[nH]c2ccccc12)N/N=C/c1cccc(F)c1`, the inhibition was -1%.
Consider `COc1cc(CNc2ncn[nH]2)ccc1OCc1ccccc1C`, for which the inhibition was -67%.
As for `CCOC(=O)C1=C(C)Nc2nc3ccccc3n2C1c1cccs1` (stereo not drawn), the inhibition is 57.2% (active).
The result for `Cc1ccnc(NC(=O)c2ccc(Cl)c([N+](=O)[O-])c2)c1` reads -11.1%; that for `O=C(NCc1ccc(F)cc1)C(c1ccccc1)N(C(=O)c1csnn1)C1CC1` (stereo not drawn), -11.9%; that for `C/C(CC(=O)N1CCN(C=O)CC1)=N\NC(=O)c1ccc(Br)cc1`, 0.3%.
Take `Cc1c(CCOC(=O)CC23CC4CC(CC(C)(C4)C2)C3)sc[n+]1Cc1ccc([N+](=O)[O-])cc1`: the inhibition is -6.1%.
For the compound `COc1ccc(N2C(=O)CC(Nc3ccc(F)cc3)C2=O)c([N+](=O)[O-])c1` (stereo not drawn), the inhibition was -5.2%.
As to `CCN(c1ccccc1)S(=O)(=O)c1ccc2[nH]c(=O)[nH]c2c1`, the inhibition was 64.9% (active).
For `O=C(O)CCn1c(SCc2cc(=O)n3ccccc3n2)nc2ccsc2c1=O`, the inhibition was -2.2%.
The result for `Cn1cnnc1Sc1ccc(S(C)(=O)=O)cc1[N+](=O)[O-]` reads -1.9%; that for `CC(=O)NC(=S)NNC(=O)c1ccc(Br)cc1`, -155%; that for `CC(=O)Nc1ccc(C(=O)CSc2nc3ccc(C)cc3[nH]2)cc1`, -33.5%.
Turning to `CC12CCC(C(=O)N(NC(=O)c3ccccc3O)C1=O)C2(C)C` (stereo not drawn), the inhibition was 3.9%.
As for `O=C(Cn1c(N2CCN(C/C=C/c3ccccc3)CC2)nc2ccccc21)c1ccccc1`, the inhibition was 5.4%.
Next, `NNC(=O)c1ccc(Cl)cc1Cl`: -3.9%; `O=C(Nc1ccc(N2CCOCC2)cc1)c1ccc(-c2ccccc2[N+](=O)[O-])o1`: 8.7%; `CCN(CCn1cccn1)Cc1cn[nH]c1-c1ccc(OC)cc1F`: 58.9% (active).
Consider `CCN(c1ccccc1)S(=O)(=O)c1cccc(C(=O)O)c1`, for which the inhibition is -2.9%.
As to `COCCCN(C(=S)Nc1c(C)cc(C)cc1C)C(C)c1ccncc1` (stereo not drawn), the inhibition is -17.6%.
With `CCS(=O)(=O)n1nc(-c2ccc(OC)cc2)nc1SC`, the inhibition is 66% (active).
`Cc1ccc(/C=N\n2c(-c3ccccc3)n[nH]c2=S)s1`: the inhibition was 29%.
Consider `O=C(NC(=S)Nc1ccc(S(=O)(=O)Nc2ncccn2)cc1)c1cccc(Br)c1`, for which the inhibition was 5.9%.
For the compound `Cc1c(CCO)sc[n+]1CC(=O)OC12CC3CC(CC(C3)C1)C2`, the inhibition was 55.5% (active).
Regarding `COc1ccc(/C=N/NC(=O)c2ccncc2)cc1CN1CCCc2ccccc21`, the inhibition was -28.5%.
Next, `CN(C(=O)CSc1nncc2ccccc12)C1CCCCC1`: -7.3%; `Cc1ccnc2nc(C(=O)Nc3nnc(-c4ccccc4)o3)nn12`: 52.3% (active); `Cc1cccc(NC(=S)NCCc2ccc(F)cc2)c1C`: -8.2%.
Regarding `O=C1COc2ccc(C(=O)COC(=O)C3CC(O)CN3S(=O)(=O)c3ccc(Cl)cc3)cc2N1` (stereo not drawn), the inhibition is -11.9%.
